PubChem BioAssay AID651994 (Sanford-Burnham Center for Chemical Genomics, 2013)
The whole screen tested about 2,500 compounds, of which about 790 (32%) were called active.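 How the source made its calls: active means mean cytotoxicity at 5 µM above about 25% (limit read from the data); inactive means the rest.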 Not all results are given here.

Assay: cytotoxicity in Sufu-KO-LIGHT cells, confirmation, cytotoxicity control for Gli-SUFU antagonist project, cell-based, ATP luminescence, single concentration (AID 651994);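 further: cells exposed to compound overnight for roughly 16 to 18 hours; plate controls were DMSO wells with cells for no effect and medium without cells for full effect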
Details: at 5 µM, stronger effect = higher value

Row | SMILES | cytotoxicity
1 | CCN1/C(=C/C(=S)Nc2ccccc2)Sc2ccccc21 | -1.08% (inactive)
2 | CN(c1ccc2nc3ccccc3c(=O)n2n1)C1CCCCC1 | 84.2% (active)
3 | COc1ccccc1/C=C/CN1CCC(CO)(Cc2ccccc2)CC1 | -4.47% (inactive)
4 | CCCCC(=O)NC(c1ccc(OC)c(OC)c1)c1ccc2cccnc2c1O (centres undefined) | 19.2% (inactive)
5 | COc1ccc(OC)c(/C=N/NC(=O)c2ccc[n+](CC(=O)c3ccccc3)c2)c1 | 26.3% (active)
6 | Cc1ccc(C)c(S(=O)(=O)N2CCN(c3ncnc4sccc34)CC2)c1 | 69.2% (active)
7 | O=C(c1cc(Cl)cc(Cl)c1)N1CCC(=O)N(C(COCc2ccccc2)Cc2ccccc2)CC1 (centres undefined) | 21.8% (inactive)
8 | CCOC(=O)c1cnc(Nc2nc3ccccc3o2)nc1CSC(=S)N1CCCCC1 | 20.4% (inactive)
9 | CCn1c(SCc2ccccc2)nc2cc(OC)c(OC)cc2c1=O | 23.5% (inactive)
10 | O=C(Nc1cccc(S(=O)(=O)Nc2ccc(Cl)cc2)c1)c1ccc2c(c1)OCCO2 | 28.9% (active)
11 | C=CCC1(CC=C)CCCN1C(=O)c1cc(COc2ccc(-n3cncn3)cc2)on1 | 36.4% (active)
12 | Cc1cc(NC(=O)c2cccc(N3C(=O)CCC3=O)c2)no1 | 8.93% (inactive)
13 | CCOc1cccc(/C=N/NC(=S)NCCN2CCOCC2)c1O | 20.7% (inactive)
14 | COc1ccc(Cc2nnc(N/N=C/c3ccccc3O)[nH]c2=O)cc1OC | 43.8% (active)
15 | NS(=O)(=O)c1ccc(CCNC(=O)CCCn2c(SCC(=O)N3CCCC3)nc3ccsc3c2=O)cc1 | -12.7% (inactive)
16 | c1ccc(-n2nnnc2N2CCOCC2)cc1 | 10.1% (inactive)
17 | CCOc1ccc(-n2c(O)c(/C=N/Nc3nc(C)cc(C)n3)c3ccccc3c2=O)cc1 | 17.6% (inactive)
18 | CN(C)CCSc1nc(N)c2c3c(sc2n1)COC(C)(C)C3 | 9.54% (inactive)
19 | CCC(Cc1ccccc1)NC(=O)C1CCCCC1 (centres undefined) | 9.02% (inactive)
20 | CCCOc1ccc(Cc2c(Cl)nc(SC)nc2NC)cc1 | 31.8% (active)
21 | CC(=O)N1CCCc2cc(S(=O)(=O)N3CCCC(C(=O)N4CCN(c5cccc(Cl)c5)CC4)C3)ccc21 (centres undefined) | 24.2% (inactive)
22 | O=C(Nc1ccnn1C1CCN(C/C=C/c2ccc(F)cc2)CC1)C1CCCC1 | 2.29% (inactive)
23 | CCN(CCO)C(=S)Nc1cc(C(=O)OC)ccc1C(=O)OC | 18.2% (inactive)
24 | CN(NC(=O)c1ccccc1F)c1nc(C(F)(F)F)nc2ccccc12 | 56.2% (active)
